33 targets from the supplement of paper PMC10849652 can be followed below.

Of roughly 8,800 targets only a part is listed; those with a hit were picked by preference. About 0.5% of all pairs of compound and target were hits. A number with no mark means an inactive call.

UniProt Q9NZC3, sequence (Q9NZC3 whole entry, looked up): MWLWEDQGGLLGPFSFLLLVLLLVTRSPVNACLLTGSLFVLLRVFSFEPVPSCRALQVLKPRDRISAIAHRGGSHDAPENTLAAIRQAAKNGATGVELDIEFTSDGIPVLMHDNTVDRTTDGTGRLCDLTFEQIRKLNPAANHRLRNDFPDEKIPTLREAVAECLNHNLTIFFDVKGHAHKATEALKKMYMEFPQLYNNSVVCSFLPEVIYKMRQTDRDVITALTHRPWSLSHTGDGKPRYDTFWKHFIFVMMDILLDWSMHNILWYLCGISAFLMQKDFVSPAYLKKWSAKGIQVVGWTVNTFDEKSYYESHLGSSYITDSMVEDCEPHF
UniProt Q5VTE0, sequence (Q5VTE0 whole entry, looked up): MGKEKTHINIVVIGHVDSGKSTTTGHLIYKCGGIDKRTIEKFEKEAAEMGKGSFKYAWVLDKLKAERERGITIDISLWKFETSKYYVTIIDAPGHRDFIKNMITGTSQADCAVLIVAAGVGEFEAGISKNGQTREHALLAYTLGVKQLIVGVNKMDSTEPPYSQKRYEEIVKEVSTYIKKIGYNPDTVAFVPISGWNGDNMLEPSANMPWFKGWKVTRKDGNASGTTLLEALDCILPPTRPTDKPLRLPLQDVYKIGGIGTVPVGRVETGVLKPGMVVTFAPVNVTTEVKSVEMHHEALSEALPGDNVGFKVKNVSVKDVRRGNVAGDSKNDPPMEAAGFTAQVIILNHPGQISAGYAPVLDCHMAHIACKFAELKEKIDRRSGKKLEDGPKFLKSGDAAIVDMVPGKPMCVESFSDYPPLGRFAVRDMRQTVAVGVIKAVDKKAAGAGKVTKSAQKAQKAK
UniProt Q9H790, sequence (Q9H790 whole entry, looked up): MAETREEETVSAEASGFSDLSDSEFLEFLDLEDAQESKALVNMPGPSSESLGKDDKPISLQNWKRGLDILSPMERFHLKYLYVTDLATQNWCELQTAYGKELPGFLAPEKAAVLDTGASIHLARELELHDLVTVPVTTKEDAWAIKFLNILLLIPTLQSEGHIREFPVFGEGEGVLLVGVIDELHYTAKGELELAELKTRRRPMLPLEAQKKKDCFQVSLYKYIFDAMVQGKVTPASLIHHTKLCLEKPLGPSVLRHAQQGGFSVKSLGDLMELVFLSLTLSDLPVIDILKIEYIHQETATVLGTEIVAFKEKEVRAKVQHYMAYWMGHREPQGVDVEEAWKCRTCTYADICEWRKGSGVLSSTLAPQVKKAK
UniProt Q15723, sequence (Q15723 whole entry, looked up): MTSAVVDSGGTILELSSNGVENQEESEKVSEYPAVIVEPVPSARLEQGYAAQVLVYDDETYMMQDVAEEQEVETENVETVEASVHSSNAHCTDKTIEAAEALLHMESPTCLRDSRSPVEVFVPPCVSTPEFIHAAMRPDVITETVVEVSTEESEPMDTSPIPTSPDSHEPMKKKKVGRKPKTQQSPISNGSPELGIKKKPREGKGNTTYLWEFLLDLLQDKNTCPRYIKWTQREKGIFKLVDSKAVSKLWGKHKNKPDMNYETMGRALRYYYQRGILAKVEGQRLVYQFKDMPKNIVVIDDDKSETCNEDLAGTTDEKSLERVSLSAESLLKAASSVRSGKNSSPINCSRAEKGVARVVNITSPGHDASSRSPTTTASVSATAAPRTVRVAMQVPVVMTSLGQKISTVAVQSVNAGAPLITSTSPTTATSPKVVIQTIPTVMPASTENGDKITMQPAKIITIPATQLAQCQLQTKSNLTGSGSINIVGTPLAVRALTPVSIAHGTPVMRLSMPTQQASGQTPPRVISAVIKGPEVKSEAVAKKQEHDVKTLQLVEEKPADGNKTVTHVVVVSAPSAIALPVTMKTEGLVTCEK
UniProt Q9NYY8, sequence (Q9NYY8 whole entry, looked up): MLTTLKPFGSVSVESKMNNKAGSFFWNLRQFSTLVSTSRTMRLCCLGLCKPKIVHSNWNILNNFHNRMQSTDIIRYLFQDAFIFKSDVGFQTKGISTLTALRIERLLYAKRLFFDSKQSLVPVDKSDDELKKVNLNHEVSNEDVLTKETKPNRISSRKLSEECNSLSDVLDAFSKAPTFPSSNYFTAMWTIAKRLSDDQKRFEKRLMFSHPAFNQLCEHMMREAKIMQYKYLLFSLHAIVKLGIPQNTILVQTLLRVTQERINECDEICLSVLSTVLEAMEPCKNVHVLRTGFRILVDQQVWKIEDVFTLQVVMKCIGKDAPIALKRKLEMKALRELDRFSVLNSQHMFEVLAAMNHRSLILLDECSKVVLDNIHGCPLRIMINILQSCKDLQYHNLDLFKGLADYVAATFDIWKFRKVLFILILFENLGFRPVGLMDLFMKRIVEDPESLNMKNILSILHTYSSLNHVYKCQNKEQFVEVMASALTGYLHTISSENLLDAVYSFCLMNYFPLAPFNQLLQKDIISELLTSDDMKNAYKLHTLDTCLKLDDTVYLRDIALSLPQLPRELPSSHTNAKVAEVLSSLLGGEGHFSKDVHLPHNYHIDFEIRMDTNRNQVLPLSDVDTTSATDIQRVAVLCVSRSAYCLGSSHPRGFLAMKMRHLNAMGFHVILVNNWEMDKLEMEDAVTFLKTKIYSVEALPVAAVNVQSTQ
UniProt Q9Y2H6, sequence (Q9Y2H6 whole entry, looked up): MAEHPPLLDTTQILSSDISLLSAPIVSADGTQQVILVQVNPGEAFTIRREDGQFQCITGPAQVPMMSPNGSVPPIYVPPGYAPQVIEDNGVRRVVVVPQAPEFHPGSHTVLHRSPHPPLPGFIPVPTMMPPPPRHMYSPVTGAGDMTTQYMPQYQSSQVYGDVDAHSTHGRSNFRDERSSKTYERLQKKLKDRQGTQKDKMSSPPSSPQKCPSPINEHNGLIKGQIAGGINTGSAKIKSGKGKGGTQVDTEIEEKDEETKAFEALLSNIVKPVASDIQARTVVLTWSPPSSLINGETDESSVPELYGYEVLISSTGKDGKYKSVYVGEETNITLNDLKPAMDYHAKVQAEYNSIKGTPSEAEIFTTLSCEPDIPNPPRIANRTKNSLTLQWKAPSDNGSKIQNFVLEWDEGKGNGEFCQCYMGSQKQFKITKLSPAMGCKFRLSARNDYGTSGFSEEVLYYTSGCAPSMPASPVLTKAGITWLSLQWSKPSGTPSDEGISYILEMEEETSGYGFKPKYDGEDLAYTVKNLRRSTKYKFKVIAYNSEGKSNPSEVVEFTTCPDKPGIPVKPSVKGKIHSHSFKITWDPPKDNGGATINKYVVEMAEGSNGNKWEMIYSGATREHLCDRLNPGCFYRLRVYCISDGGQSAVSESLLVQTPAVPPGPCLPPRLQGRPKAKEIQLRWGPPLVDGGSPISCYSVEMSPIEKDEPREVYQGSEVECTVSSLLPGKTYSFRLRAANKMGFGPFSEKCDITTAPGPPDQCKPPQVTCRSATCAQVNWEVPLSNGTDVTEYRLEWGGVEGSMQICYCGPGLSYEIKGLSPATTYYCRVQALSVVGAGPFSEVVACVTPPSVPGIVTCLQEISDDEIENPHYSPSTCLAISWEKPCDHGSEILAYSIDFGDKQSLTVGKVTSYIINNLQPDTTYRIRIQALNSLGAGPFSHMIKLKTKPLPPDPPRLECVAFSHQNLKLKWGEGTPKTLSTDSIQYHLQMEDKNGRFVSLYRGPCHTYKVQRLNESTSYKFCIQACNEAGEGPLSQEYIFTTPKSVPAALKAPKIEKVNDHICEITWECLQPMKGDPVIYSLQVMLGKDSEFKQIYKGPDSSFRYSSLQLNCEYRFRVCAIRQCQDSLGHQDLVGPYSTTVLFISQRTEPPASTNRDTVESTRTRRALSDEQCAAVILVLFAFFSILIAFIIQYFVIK
UniProt Q9HCG7, sequence (Q9HCG7 whole entry, looked up): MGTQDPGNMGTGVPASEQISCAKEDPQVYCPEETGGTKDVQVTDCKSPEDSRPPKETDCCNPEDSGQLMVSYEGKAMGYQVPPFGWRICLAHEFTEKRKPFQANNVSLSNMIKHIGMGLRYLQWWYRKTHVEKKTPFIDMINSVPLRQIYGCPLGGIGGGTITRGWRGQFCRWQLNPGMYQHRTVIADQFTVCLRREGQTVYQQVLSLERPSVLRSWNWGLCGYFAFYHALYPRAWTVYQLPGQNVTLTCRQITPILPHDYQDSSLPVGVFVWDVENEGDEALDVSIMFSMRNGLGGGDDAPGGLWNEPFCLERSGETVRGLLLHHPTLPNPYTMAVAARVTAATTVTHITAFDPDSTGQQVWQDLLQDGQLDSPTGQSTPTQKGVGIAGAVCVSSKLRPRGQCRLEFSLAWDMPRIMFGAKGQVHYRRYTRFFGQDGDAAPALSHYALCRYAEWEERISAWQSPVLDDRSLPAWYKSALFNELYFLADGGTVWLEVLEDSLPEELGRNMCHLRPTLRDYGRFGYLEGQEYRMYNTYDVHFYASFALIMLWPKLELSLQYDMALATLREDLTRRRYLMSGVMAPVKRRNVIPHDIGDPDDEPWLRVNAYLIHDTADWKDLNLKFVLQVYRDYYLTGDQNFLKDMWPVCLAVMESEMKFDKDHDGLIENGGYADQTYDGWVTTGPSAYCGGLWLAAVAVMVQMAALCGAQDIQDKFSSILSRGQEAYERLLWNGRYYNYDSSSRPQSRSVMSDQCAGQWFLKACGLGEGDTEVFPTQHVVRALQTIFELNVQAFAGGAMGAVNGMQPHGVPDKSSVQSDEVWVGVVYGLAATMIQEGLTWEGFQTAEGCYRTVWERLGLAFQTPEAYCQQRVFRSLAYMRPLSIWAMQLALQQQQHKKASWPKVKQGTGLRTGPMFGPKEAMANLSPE
UniProt Q8TF64, sequence (Q8TF64 whole entry, looked up): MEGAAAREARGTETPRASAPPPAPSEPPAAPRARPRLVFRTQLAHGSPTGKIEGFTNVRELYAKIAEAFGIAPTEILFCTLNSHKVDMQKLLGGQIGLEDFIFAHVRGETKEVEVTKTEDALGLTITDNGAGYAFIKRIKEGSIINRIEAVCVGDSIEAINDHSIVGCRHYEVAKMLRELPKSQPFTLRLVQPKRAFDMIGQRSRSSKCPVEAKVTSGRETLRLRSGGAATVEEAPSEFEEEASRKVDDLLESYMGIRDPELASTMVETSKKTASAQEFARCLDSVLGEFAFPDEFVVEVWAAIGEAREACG

Compound in the first assay: O=C(CCCCCCC(=O)Nc1ccccc1)NO [vorinostat]
Put plainly: log2 fold change, soluble protein after heating vs DMSO (PISA); higher = thermal stabilisation; K562 lysate, 10 uM; active = over 0.2 and 3.5 SD of the protein, either way, in both replicates (recomputed). Summed up:
(§1)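 A 30 min treatment with 10 μM compound was applied to crude K562 extract at 1 mg/mL protein in PBS pH 7.4 with 1 mM MgCl2. Heating for 3 min spanned 48°C-58°C, after which aliquots were pooled, adjusted to 0.5% NP-40 at 4°C and spun at 21,000xg for 90 min. TMTpro 16plex LC-MS/MS of the supernatant, with channel sums equalised, gave values recorded as log-two fold change in thermal stability against solvent controls, from duplicates.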
Regarding FDFT1 (UniProt P37268), the log2 fold change was -0.006.

Consider ERLIN1 (UniProt O75477), for which the log2 fold change is 0.063.

Regarding GDE1 (UniProt Q9NZC3), the log2 fold change is -0.007.

Consider GIPC3 (UniProt Q8TF64), for which the log2 fold change is -0.336.

Consider DYRK1A isoform 2 (UniProt Q13627), for which the log2 fold change was -0.222.

For the target EPS8L2 (UniProt Q9H6S3), the log2 fold change is 0.017.

Take EIF2AK3 (UniProt Q9NZJ5): the log2 fold change was -0.142.

As for FASTKD2 (UniProt Q9NYY8), the log2 fold change is -0.524 (active).

Consider FLT4 (UniProt P35916), for which the log2 fold change is -0.435 (active).

Regarding FOXL2 (UniProt P58012), the log2 fold change was -0.501.

In the case of EID1 (UniProt Q9Y6B2), the log2 fold change was -0.192.

For the target EXO5 (UniProt Q9H790), the log2 fold change was 0.043.

Take ENSA isoform 3 (UniProt O43768): the log2 fold change was 0.144.

Consider FMNL2 isoform 3 (UniProt Q96PY5), for which the log2 fold change is -0.587 (active).

As for FAT1 (UniProt Q14517), the log2 fold change was -0.229.

Turning to FOXJ2 (UniProt Q9P0K8), the log2 fold change was -0.208.

On to EPB41 isoform 4 (UniProt P11171), for which the log2 fold change was 0.071.

Turning to ELF2 (UniProt Q15723), the log2 fold change is -0.25.

DYNC1I2 isoform 2 (UniProt Q13409): the log2 fold change was 0.07.

As for GCA (UniProt P28676), the log2 fold change is 1.36 (active).

On to EHHADH (UniProt Q08426), for which the log2 fold change is 0.706 (active).

Consider EXOC3 (UniProt O60645), for which the log2 fold change was -0.221 (active).

For GBA2 (UniProt Q9HCG7), the log2 fold change is -0.089.

As for EEF1A1P5 (UniProt Q5VTE0), the log2 fold change is -0.311 (active).

As for FNDC3A (UniProt Q9Y2H6), the log2 fold change is -0.018.

As for ENO1 isoform 2 (UniProt P06733), the log2 fold change was 0.099.

As for DST isoform 3 (UniProt Q03001), the log2 fold change was -0.041.

For FANCD2 isoform 1 (UniProt Q9BXW9), the log2 fold change is -0.25 (active).

Compound in another assay: O=C(O)c1ccc2c(c1)nc(Nc1cccc(Cl)c1)c1ccncc12 [silmitasertib]
The assay is described as above. Summed up:
as §1
As for FDFT1 (UniProt P37268), the log2 fold change is 0.041.

On to ERLIN1 (UniProt O75477), for which the log2 fold change was 0.064.

Regarding GDE1 (UniProt Q9NZC3), the log2 fold change was 0.006.

For the target GIPC3 (UniProt Q8TF64), the log2 fold change is 0.044.

Turning to DYRK1A isoform 2 (UniProt Q13627), the log2 fold change is -0.035.

On to EPS8L2 (UniProt Q9H6S3), for which the log2 fold change is -0.019.

Consider EIF2AK3 (UniProt Q9NZJ5), for which the log2 fold change is 0.241.

With FASTKD2 (UniProt Q9NYY8), the log2 fold change was 0.044.

Take FLT4 (UniProt P35916): the log2 fold change was 0.178.

Regarding FOXL2 (UniProt P58012), the log2 fold change is -0.027.

Regarding EID1 (UniProt Q9Y6B2), the log2 fold change was 0.191.

Turning to EXO5 (UniProt Q9H790), the log2 fold change is -0.06.

Take ENSA isoform 3 (UniProt O43768): the log2 fold change was -0.019.

For ESRRA (UniProt P11474), the log2 fold change was 0.063.

For FMNL2 isoform 3 (UniProt Q96PY5), the log2 fold change is -0.027.

Turning to FAT1 (UniProt Q14517), the log2 fold change was 0.077.

Consider FOXJ2 (UniProt Q9P0K8), for which the log2 fold change is -0.058.

On to EPB41 isoform 4 (UniProt P11171), for which the log2 fold change was 0.101.

Regarding ELF2 (UniProt Q15723), the log2 fold change is 0.

In the case of DYNC1I2 isoform 2 (UniProt Q13409), the log2 fold change was 0.008.

As to GCA (UniProt P28676), the log2 fold change is -0.104.

As for EHHADH (UniProt Q08426), the log2 fold change is -0.035.

Take EXOC3 (UniProt O60645): the log2 fold change is 0.03.

In the case of GBA2 (UniProt Q9HCG7), the log2 fold change was -0.004.

With EEF1A1P5 (UniProt Q5VTE0), the log2 fold change is -0.017.

With FNDC3A (UniProt Q9Y2H6), the log2 fold change was -0.119.

ENO1 isoform 2 (UniProt P06733): the log2 fold change was 0.045.

For ESRRB isoform 1 (UniProt O95718), the log2 fold change was 0.087.

DST isoform 3 (UniProt Q03001): the log2 fold change was 0.087.

With FANCD2 isoform 1 (UniProt Q9BXW9), the log2 fold change was -0.012.

Compound in another assay: O=C1NC(=O)C(c2cnc3ccccn23)=C1c1cn2c3c(cc(F)cc13)CN(C(=O)N1CCCCC1)CC2
The description is as above. Summed up:
as §1
As to FDFT1 (UniProt P37268), the log2 fold change is 0.004.

For the target ERLIN1 (UniProt O75477), the log2 fold change was 0.03.

Turning to GDE1 (UniProt Q9NZC3), the log2 fold change was 0.04.

In the case of GIPC3 (UniProt Q8TF64), the log2 fold change is -0.007.

As for DYRK1A isoform 2 (UniProt Q13627), the log2 fold change was 0.002.

In the case of GART (UniProt C9JZG2), the log2 fold change was -0.069.

As for EPS8L2 (UniProt Q9H6S3), the log2 fold change was 0.026.

For the target FASTKD2 (UniProt Q9NYY8), the log2 fold change is 0.025.

For the target EWSR1 (UniProt H7BY36), the log2 fold change was -0.047.

Consider EXO5 (UniProt Q9H790), for which the log2 fold change is 0.054.

With GC isoform 3 (UniProt P02774), the log2 fold change is 0.076.

As to ENSA isoform 3 (UniProt O43768), the log2 fold change was 0.003.

For ESRRA (UniProt P11474), the log2 fold change was 0.026.

For the target FMNL2 isoform 3 (UniProt Q96PY5), the log2 fold change was 0.045.

As for FAT1 (UniProt Q14517), the log2 fold change is -0.196.

As to EPB41 isoform 4 (UniProt P11171), the log2 fold change is -0.085.

In the case of ELF2 (UniProt Q15723), the log2 fold change is -0.011.

For the target DYNC1I2 isoform 2 (UniProt Q13409), the log2 fold change was 0.054.

Take EHHADH (UniProt Q08426): the log2 fold change is -0.048.

For EXOC3 (UniProt O60645), the log2 fold change was 0.002.

With GBA2 (UniProt Q9HCG7), the log2 fold change was -0.091.

In the case of EEF1A1P5 (UniProt Q5VTE0), the log2 fold change was 0.005.

Take FNDC3A (UniProt Q9Y2H6): the log2 fold change was -0.146.

For ENO1 isoform 2 (UniProt P06733), the log2 fold change was 0.005.

As for FANCD2 isoform 1 (UniProt Q9BXW9), the log2 fold change is 0.008.
